# Measurements reported in the supplement of paper PMC6555819.
# Tested on: VDR:RXRa (NR concentration 270 nM, RXRa partner concentration 90 nM)
# Experiment: PBM binding z-score (relative to random genomic background probes); higher = stronger binding; sequences stand for … in GC…GCGATTGACAGCGTAGAATGAAGG
# Protocol: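 Protein-binding microarray (Agilent 4x180K custom design, double-stranded 60-nt probes: 5' GC cap, 34-nt variable region, 24-nt constant primer region; full probe sequence given). Purified or IVT nuclear receptor:RXRα heterodimers (3:1 NR:RXRα, mostly 270:90 nM) or homodimers were incubated for 1 h in PBS with 2% milk and no ligand, then detected with Alexa488 antibodies. Fluorescence from o1-orientation probes (~5 replicates averaged) was converted to z-scores against 500 random hg19 background probes. Variable regions are seed direct-repeat (DR0–DR5) sites, all their single-nucleotide variants and half-site ablations.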
row,Sequence,PBM binding z-score
1,CGAACTAGGGCACCAGGACAGTGAAGAGGTTGGA,-0.582
2,CCTTACGGGTCAGTGACAGGTTATAGCATTTGGA,2.49
3,GCTGCTCGGTCAACTGATGGTCAGCTAAAGCTCG,-0.285
4,ATATGTAGGTTAGGGTCTTTCAGAAAGTAGGGAA,0.666
5,TCGAGTAGGTTACGCGGGCATTCAGGGATGAAGA,-0.157
6,CGAACTAGGTCAAAGGACAATGAAAGGCGACGTA,1.73
7,CGTCAAAGTTCAACTAAGGTAACTTAAAGCACGC,4.76
8,CGAACTGGGTCACCAGGACAGTGAAGAGGTTGGA,2.13
9,CTCGAAAGGTCGGTTGAGGTCAGTATACGGATAA,6.09
10,GATACACGGTCAAGGCCAGAGTACGCGTATTGAT,-0.0304
11,TCATATAGGTAATCAGGTGAAAGTCCGTAAGTTA,1.19
12,ACTAGGTGGTCAGCTGAGGTCACACACAATTCGG,4.54
13,ATCGAAAGGGCGTGAGGTGAGTATACAGAAAGGC,0.49
14,CCAGACAGGTGAAAGGTCACTCAGTCTGGTACGC,5.03
15,CCTTGCGGGTCACTGACAGGTTATAGCATTTGGA,3.13
16,CTTAGTTGGTCAGGAGGTCACACACCGGATATGA,3.78
17,CAAACTAGGTCAAGGTCAAATTCGGTTTGTGCCA,5.06
18,AATACAGGGTCGCTAGGCCAGAGTAGGTACGAAT,0.828
19,ATATGTAGGGTAGGGTCATTCAGAAAGTAGGGAA,4.48
20,CAAACTAGGTCACGAAAGGTCAAAGTGGAATGAC,6.71

row,Sequence,PBM binding z-score
1,TAGCCTAGGTCATGGGCCTGTATACCACGCGAAC,1.98
2,GCTGCTAGGTCAGGTTGGTCTGCTAACGGGTACG,0.509
3,ATCGAAAGGTCGACGAGGTGAGAATACACCGTTT,5.52
4,CGTCCAAGGTCAGCAGGTCAGAGAAAGCGACGTG,3.98
5,CAAAATAGGTCAAGAGGTCAAAGTCCGCTTCCCG,6.53
6,CTATGTAGGTTAAGGGGGTCATTCCGTTTGAAAG,7.25
7,CGCACTAGGTCATTGACAGGACAGTGAATAGTAA,2.36
8,TCGAGTAGGATACGGGGGCATTCAGGGATGAAGA,2.49
9,ACTAGCAGGCCAAGGGTGACTCAAGATTAGTCCG,-0.401
10,CCTACTGGGCCAAAAATGTCATTGATGCCGATAA,0.0323
11,AGTCATAGTTCACTAGGTAACGTAAGATTCAGCT,1.12
12,CCGTACGGGTCAAGGTTATAGCACGGGTGGTACG,3.43
13,CCGAGTAGGTTACAAGGGGGCATTCAGTGCGAAT,5.11
14,CGAACAAGGTCAAAGGACAGTGAAAGGCGACGTA,3.93
15,AGAATGAGGTTACCAGAGATCAGGGAAACGCTTG,1.72
16,TGGAGTAGGTTACGGGGGCATTCAGGGATGAAGA,4.24
17,CCGAGTAGGTTACGAGGGGGCCTTCAGTGCGAAT,1.73
18,GCTTCCGGGTCAAAGGTTATAGCATGAATAGAAT,5.69
19,CCGAGTAGGTTAGGAGGGGGCATTCAGTGCGAAT,4.91
20,TCGAGTAGGTTACGAGGGCATTCAGGGATGAAGA,2.32
